Bioassay records as filed in PubChem.
A selection: hits, their analogues and other compounds. The true share with any hit is near 32%.
CYP2C9 inhib: human CYP2C9 inhibition | P11712 | CYP2C9 Supersomes, luciferin-H conversion, luminescence | inhibition, % at 5 µM | 96,000 tested, 20% active | AID 777;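 active means blocking of liver enzyme CYP2C9 beyond about 50% at 5 µM, limit read from the data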
CYP2C19 inhib: inhibitors of human CYP2C19. AID 778. P33261. CYP2C19 Supersomes, luciferin-H EGE luminescence, 30 min. inhibition, % at 5 µM. 96,000 tested, 21% active;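 active means CYP2C19 inhibition above a set limit at 5 µM in the primary screen, cut at about 50% in these data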
Target sequence (P33261 whole entry, looked up): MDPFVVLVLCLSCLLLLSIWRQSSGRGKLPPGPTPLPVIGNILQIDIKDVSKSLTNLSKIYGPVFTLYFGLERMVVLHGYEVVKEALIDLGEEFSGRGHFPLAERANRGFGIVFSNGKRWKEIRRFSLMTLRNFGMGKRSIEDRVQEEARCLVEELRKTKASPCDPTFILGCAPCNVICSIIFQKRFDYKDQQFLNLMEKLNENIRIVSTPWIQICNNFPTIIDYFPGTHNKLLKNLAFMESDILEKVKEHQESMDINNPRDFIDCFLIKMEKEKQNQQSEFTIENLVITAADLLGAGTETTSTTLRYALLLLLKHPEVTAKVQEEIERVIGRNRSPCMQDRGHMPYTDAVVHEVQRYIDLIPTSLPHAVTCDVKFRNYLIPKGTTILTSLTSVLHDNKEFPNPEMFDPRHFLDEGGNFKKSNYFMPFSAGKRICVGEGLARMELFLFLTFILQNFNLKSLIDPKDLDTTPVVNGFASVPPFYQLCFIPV
CYP2C19 act: activators of human cytochrome P450 2C19. P33261. recombinant CYP2C19, luciferin-H EGE luminescence; stronger effect = higher value; 0 = fully inhibited enzyme, 1 = untreated enzyme. activation factor at 5 µM. 96,000 tested, under 10 active. AID 1025;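 active means activation factor of at least 2 at 5 µM in the primary screen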
PostGolgi yeast: growth inhibition of a yeast mutant, post-Golgi transport screen. inhibition, % at 10 µM. post-Golgi transport phenotypic cell assay. AID 739. 98,000 tested, 0.9% active;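 further: yeast cells grown in 1536-well plates; yeast grown about 18 h at 30C before absorbance read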
CYP2C9 activ: activators of human CYP2C9; activation factor at 5 µM; AID 1024; recombinant CYP2C9, luciferin-H conversion, luminescence; stronger effect = higher value; factor 1 = untreated enzyme, 0 = blocked; 96,000 tested, 1.4% active;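 active means activation factor of 2 or more for CYP2C9 at a 5 µM dose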
PostGolgi ctrl: growth of the yeast control strain, post-Golgi counter-screen. efflux-deficient yeast background strain, growth absorbance A615, 16 h. inhibition, % at 10 µM. 98,000 tested, 5% active
Each line names hits and unclear results; the compound was inactive in the other large screens. Unless noted, no stated cut-off is given here; in the data, active means inhibition above about 30%; inactive means the rest.

Cn1nc([N+](=O)[O-])nc1Oc1ccccc1N	none
CCc1cccc(C)c1NC(=O)C1=C(C(=O)O)CCCC1	none
Cc1ccc(Cn2c(=N)n(CC(O)COc3ccccc3)c3ccccc32)cc1 (stereo not given)	CYP2C19 inhib 53
CCCn1c(=O)c(C(=O)NCc2ccncc2)c(O)c2ccccc21	CYP2C9 inhib 80, CYP2C19 inhib 68
O=C(CCc1ccccc1)Nc1nc2nc(-c3ccccc3)cc(=O)n2[nH]1	none
CC(O)(C#CCN1CCOCC1)c1ccccc1 (stereo not given)	none
CCOC(=O)N1CCN(c2cc(=O)n(-c3ccc(OCC)cc3)c(=O)[nH]2)CC1	none
CCOC(=O)NC(=O)CSc1nc(C)cc(C)c1C#N	CYP2C19 inhib 58
O=S(=O)(c1ccc(S(=O)(=O)N2CCCN(Cc3ccccc3)C2)cc1)N1CCCCCC1	CYP2C9 inhib 73.6, CYP2C19 inhib 71.5
Cc1ccc(C(=O)Nc2ccccc2OC(F)F)cc1	none
COc1ccc(OC)c(S(=O)(=O)N2CCC(C(=O)N3CCN(Cc4ccccc4)CC3)CC2)c1	CYP2C9 inhib 54.9
COc1ccccc1CN1CCN(C(=O)c2ccncc2)CC1	CYP2C19 inhib 86.6
CCC(Sc1nc2c(c(=O)[nH]1)CCC2)C(=O)Nc1cccc(OC)c1 (stereo not given)	CYP2C9 inhib 62
CCC(C)(NC(=O)c1ccc(=O)[nH]c1)C(=O)NC1CCCC1 (stereo not given)	none
CC(C)c1nnc(NC(=O)Cn2nc(-c3ccc4c(c3)OCCO4)ccc2=O)s1	none
Cc1ccc(S(=O)(=O)Nc2ccc(C(=O)Nc3cc(C)on3)cc2)cc1	none (no result: CYP2C9 inhib, CYP2C19 inhib, CYP2C19 act, CYP2C9 activ)
Cc1ccc(-c2c(C)n([O-])c3c([n+]2=O)CCCCC3)o1	none
COc1cccc(NC(=O)CNC(=O)c2ccc(F)cc2)c1	CYP2C19 inhib 53.3
COC(=O)c1sc2cnccc2c1N	none
O=C(Cc1ccc(-n2cccc2)cc1)NC1CCCCC1	CYP2C9 inhib 68.8, CYP2C19 inhib 55.4
Cc1cc(Cl)c(OCCCSc2nc(C)cc(=O)[nH]2)c(Br)c1	none
CCOC(=O)c1ccc(NS(=O)(=O)N2CCCCCC2)cc1	CYP2C9 inhib 68
Cc1ccc(-n2c(C)nnc2SCC(=O)N2CCc3ccccc3C2)cc1C	none (no result: CYP2C9 inhib, CYP2C9 activ)
COc1cccc(NC(=O)CSc2nnc(-c3cc(-c4ccccn4)nc4ccccc34)o2)c1	PostGolgi ctrl 50.4
CCOc1cccc(CN2CCN(c3cccc(C(F)(F)F)c3)CC2)c1O	CYP2C9 inhib 65, CYP2C19 inhib 93
O=C(CC(c1ccccc1)c1ccccc1)Nc1ccc2c(c1)OCCO2	CYP2C9 inhib 52.1
NS(=O)(=O)c1ccc(NC(=O)C2CCCO2)cc1 (stereo not given)	none
C=CCSC1=C(C#N)C(c2cccc(OC)c2)CC(=O)N1 (stereo not given)	CYP2C19 inhib 52
CCOc1ccc(CCNS(=O)(=O)c2cnc[nH]2)cc1OCC	CYP2C9 inhib 94, CYP2C19 inhib 68
CCOc1cc(CNCCc2ccc(S(N)(=O)=O)cc2)cc(Cl)c1OCc1ccccc1	none
CCCCCn1c(=O)[nH]c2cc(C(=O)NCCN(CC)CC)ccc2c1=O	none
O=C1C(C=NCCCN2CCCC2=O)=C(O)c2ccccc21	none
C/C(=N\NC(=O)CSCc1cccc(Br)c1)c1ccc([N+](=O)[O-])cc1	none
COc1ccc(-c2nc3cc(NC(=O)Cc4ccc(OC)c(OC)c4)ccc3o2)cc1	CYP2C9 inhib 55, CYP2C19 inhib 57
COc1ccccc1NC(=O)N1CCC(C(=O)c2ccc(F)cc2)CC1	CYP2C9 activ 3.4
O=C(Nc1ccc2c(c1)oc1ccccc12)c1ccncc1	CYP2C9 inhib 97, CYP2C19 inhib 82
CN1/C(=C/C(=O)c2cccs2)Sc2ccccc21	none
COCCn1c(SCC(=O)NCc2ccc3c(c2)OCO3)nnc1-c1c[nH]c2ccccc12	CYP2C9 inhib 69.1, CYP2C19 inhib 59.1
COC(=O)C1=C(CN2CCSCC2)NC(=O)NC1c1cc(C)ccc1C (stereo not given)	none
Cc1sc2nc(CN(Cc3cccs3)C(=O)NC3CCCCC3)[nH]c(=O)c2c1C	CYP2C9 inhib 96, CYP2C19 inhib 97, PostGolgi ctrl 43
